The values that follow come from PubChem BioAssay (Tox21).

Records with an inconclusive call do not appear. The source made the active and inactive calls. Unless noted, the call rests on the fitted dose curve; in most records, active means well fitted cell-killing curve with a large enough effect in the repeat runs; inconclusive means weak or mixed curves; inactive means no such curve, though single readings can be large or run the other way.
On the % scale 0 is the no-effect control and ±100 the full control effect.

Chain of Peroxisome proliferator-activated receptor delta (Homo sapiens) (Q03181 whole entry, looked up): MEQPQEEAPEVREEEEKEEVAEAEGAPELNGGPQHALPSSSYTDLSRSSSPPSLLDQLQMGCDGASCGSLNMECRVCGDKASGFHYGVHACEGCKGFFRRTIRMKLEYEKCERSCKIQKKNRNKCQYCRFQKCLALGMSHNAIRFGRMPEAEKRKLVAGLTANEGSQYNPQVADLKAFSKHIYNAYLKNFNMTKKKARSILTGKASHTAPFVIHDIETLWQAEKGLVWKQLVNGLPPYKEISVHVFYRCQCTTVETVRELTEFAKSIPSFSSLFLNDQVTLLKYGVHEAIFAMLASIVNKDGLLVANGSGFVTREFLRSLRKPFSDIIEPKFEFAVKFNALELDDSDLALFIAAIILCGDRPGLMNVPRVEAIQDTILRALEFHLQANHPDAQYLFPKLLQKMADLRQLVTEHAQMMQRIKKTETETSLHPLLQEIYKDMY

One assay has as its target Peroxisome proliferator-activated receptor delta (Homo sapiens) (UniProt Q03181). The assay can be described thus: qHTS assay to identify small molecule agonists of the peroxisome proliferator-activated receptor delta (PPARd) signaling pathway (AID 743212; calls by dose curve). Particulars: HEK293H PPARd-UAS-bla, beta-lactamase FRET ratio, 17 h; series mostly up to 62.6 µM; activation: at the top concentration. The essentials: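 Quantitative high-throughput agonist screen in a HEK293H beta-lactamase reporter line under UAS control. Compounds in DMSO, at 37 C. Fluorescence read after 2 h with FRET substrate at room temperature.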
Regarding `O=[N+]([O-])c1cccc(S(=O)(=O)NCCNS(=O)(=O)c2cccc([N+](=O)[O-])c2)c1`, the “activation” value was 0.86% (inactive).
On the same count and under the same terms, then `CCCCC(CC)COC(=O)COc1ccc(Cl)cc1C` (stereo not given), with 0.922% (inactive); and `CN1CCN(c2c(F)cc3c(=O)c(C(=O)O)cn4c3c2OCN4C)CC1`, with 1.15% [at 29.1 µM] (inactive); and `O=C1NCCN1`, with 1.61% (inactive).
For the compound `C=CC(C)(O)CCCC(C)CCCC(C)CCCC(C)C` (stereo not given), the “activation” value is 1.07% (inactive).
For `OC(CCCN1CCCCC1)(c1ccccc1)c1ccccc1`, the “activation” value was 1.19% (inactive).
Still for that read-out and setting: as for `Nc1c(I)cc(I)c(C(=O)N(CCC(=O)O)c2ccccc2)c1I`, the figure is -3.64% (inactive).
The same measure, in the same setting: then `Nc1nccs1`, with 0.436% (inactive); and `O=C(O)c1snc(Cl)c1Cl`, with -0.215% (inactive); and `CCC1(C)CC(=O)NC1=O` (stereo not given), with 3.9% (inactive).
On the same count and under the same terms, then `C/C(=N/NC(=O)c1ccncc1)C(=O)O`, with 0.663% (inactive); and `O=S(=O)(c1ccccc1)c1ccc(Cl)cc1`, with -4.22% (inactive); and `CCOC(=O)C(C)Oc1ccc(Oc2nc3ccc(Cl)cc3o2)cc1` (stereo not given), with 0.168% (inactive).
In the case of `Oc1cc(O)c(Cl)cc1Cl`, the “activation” value is -8.11% [at 81.1 µM] (inactive).
The same measure, in the same setting: as for `C[C@@H]1C[C@H]2[C@@H]3CCC4=CC(=O)C=C[C@]4(C)[C@@]3(F)[C@@H](O)C[C@]2(C)[C@H]1C(=O)CO`, the figure is 2.93% (inactive); as for `CCC(C)=O`, 2.39% (inactive).
The same measure, in the same setting: as for `COC(=O)[C@@H]1CC2=CC(=O)CC[C@]2(C)[C@@]23O[C@@H]2C[C@@]2(C)[C@@H](CC[C@@]24CCC(=O)O4)[C@H]13`, the figure is 0.818% (inactive).
Same read-out and setting: as for `Cc1ccc(S(=O)(=O)NC2CCCCC2)cc1`, the figure is 1.32% (inactive); as for `CO[Si](C)(OC)OC`, -6.61% (inactive).
Turning to `CCOc1cc(N)c(Cl)cc1C(=O)NCC1CN(Cc2ccc(F)cc2)CCO1` (stereo not given), the “activation” value was 0.156% (inactive).
Turning to `CN1CCCN=C1/C=C/c1cccs1`, the “activation” value is -6.87% (inactive).
Regarding `CCCCCCCCCOC(C)=O`, the “activation” value is 1.1% (inactive).
Still for that read-out and setting: as for `O=C(O)c1ccc(CO)o1`, the figure is -4.15% [at 81.1 µM] (inactive); as for `CN1Cc2cc(C(=O)N3CCC(C4CCNCC4)CC3)ccc2N[C@@H](CC(=O)O)C1=O`, 0.615% (inactive); as for `CC1(C)C2=CCCC(C)(C)[C@]23CC[C@H]1C3`, -2.23% (inactive).

System in a further assay: not listed separately
The assay can be described thus: qHTS assay to identify small molecule antagonists of the peroxisome proliferator-activated receptor delta (PPARd) signaling pathway - cell viability counter screen (AID 743213). Further: nearly all actives have a fitted effect of over 50% in size. Particulars: PPARd-bla HEK293H viability, CellTiter-Glo luminescence, 17 h; series mostly up to 62 µM; viability change, negative = cytotoxic: at the top concentration. The essentials:
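Cytotoxicity counter screen: CellTiter-Glo luminescence read 30 min after addition, in the same wells as the reporter assay. There, PPARd UAS-bla HEK293H cells (3000/well) were treated 17 h at 37 C with compound and 300 nM L165041.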
Background: In qHTS, concentration-response curves come from the screen itself.
With `CCCCC(CC)COC(=O)COc1ccc(Cl)cc1C` (stereo not given), the “viability change, negative = cytotoxic” value is -2.41% (inactive).
As to `O=C1NCCN1`, the “viability change, negative = cytotoxic” value is 0.355% (inactive).
The same measure, in the same setting: then `C=CC(C)(O)CCCC(C)CCCC(C)CCCC(C)C` (stereo not given), with -0.169% (inactive).
The same measure, in the same setting: as for `OC(CCCN1CCCCC1)(c1ccccc1)c1ccccc1`, the figure is -20.9% (inactive).
For the compound `Nc1c(I)cc(I)c(C(=O)N(CCC(=O)O)c2ccccc2)c1I`, the “viability change, negative = cytotoxic” value is -11% (inactive).
Same read-out and setting: as for `Nc1nccs1`, the figure is 8.63% (inactive); as for `O=C(O)c1snc(Cl)c1Cl`, 4.27% (inactive); as for `CCC1(C)CC(=O)NC1=O` (stereo not given), 13.4% (inactive).
Same read-out and setting: then `C/C(=N/NC(=O)c1ccncc1)C(=O)O`, with 19.6% (inactive); and `CCn1nc(C)c2c1C(=O)NCC(c1ccc(O)cc1)=N2`, with 1.15% (inactive).
On the same count and under the same terms, as for `Cc1ccccc1N1C(=O)c2cc(S(N)(=O)=O)c(Cl)cc2NC1C` (stereo not given), the figure is 4.23% (inactive); as for `O=S(=O)(c1ccccc1)c1ccc(Cl)cc1`, -1.06% (inactive); as for `Nc1nc(Cl)nc2c1ncn2[C@@H]1O[C@H](CO)[C@@H](O)[C@@H]1F`, 0.0121% (inactive).
For `CCOC(=O)C(C)Oc1ccc(Oc2nc3ccc(Cl)cc3o2)cc1` (stereo not given), the “viability change, negative = cytotoxic” value was 18.2% (inactive).
On to `Oc1cc(O)c(Cl)cc1Cl`, for which the “viability change, negative = cytotoxic” value is 19.6% [at 80.4 µM] (inactive).
Regarding `C[C@@H]1C[C@H]2[C@@H]3CCC4=CC(=O)C=C[C@]4(C)[C@@]3(F)[C@@H](O)C[C@]2(C)[C@H]1C(=O)CO`, the “viability change, negative = cytotoxic” value is 5.41% (inactive).
With `O=S1OCCO1`, the “viability change, negative = cytotoxic” value was -3.84% [at 80.4 µM] (inactive).
With `CC(=O)Nc1ccccc1C`, the “viability change, negative = cytotoxic” value was 8.78% [at 80.4 µM] (inactive).
Same read-out and setting: as for `Nc1ccc(S(=O)(=O)O)c(N)c1`, the figure is 19% (inactive); as for `CCCCN(CCCC)CCCOC(=O)c1ccc(N)cc1`, 1.39% (inactive); as for `C=CC(C)=CCC=C(C)C`, 4.92% (inactive).
The same measure, in the same setting: as for `CCC(C)=O`, the figure is -16% (inactive); as for `COC(=O)[C@@H]1CC2=CC(=O)CC[C@]2(C)[C@@]23O[C@@H]2C[C@@]2(C)[C@@H](CC[C@@]24CCC(=O)O4)[C@H]13`, 3.89% (inactive).
Same read-out and setting: then `NC(=O)Nc1ccc(Cl)cc1`, with 0.561% (inactive); and `Cc1ccc(S(=O)(=O)NC2CCCCC2)cc1`, with 15.1% (inactive).
For the compound `CO[Si](C)(OC)OC`, the “viability change, negative = cytotoxic” value was -21.5% (inactive).
Regarding `CCCCOC(=O)CCS`, the “viability change, negative = cytotoxic” value was 8.84% (inactive).
Still for that read-out and setting: as for `CCOc1cc(N)c(Cl)cc1C(=O)NCC1CN(Cc2ccc(F)cc2)CCO1` (stereo not given), the figure is -23% (inactive); as for `CN1CCCN=C1/C=C/c1cccs1`, -31.5% (inactive).
Turning to `CCCCCCCCCOC(C)=O`, the “viability change, negative = cytotoxic” value was -0.691% (inactive).
On the same count and under the same terms, then `Cn1c(=O)c2c(ncn2CC(=O)O)n(C)c1=O`, with 18.7% (inactive); and `O=C(O)c1ccc(CO)o1`, with 4.92% [at 80.4 µM] (inactive).
Still for that read-out and setting: then `CN1Cc2cc(C(=O)N3CCC(C4CCNCC4)CC3)ccc2N[C@@H](CC(=O)O)C1=O`, with 10.6% (inactive).
Same read-out and setting: as for `CC1(C)C2=CCCC(C)(C)[C@]23CC[C@H]1C3`, the figure is -4.38% (inactive).

The next assay concerns the target Peroxisome proliferator-activated receptor delta (Homo sapiens) (UniProt Q03181). The assay can be described thus: qHTS assay to identify small molecule antagonists of the peroxisome proliferator-activated receptor delta (PPARd) signaling pathway (AID 743215; active means well fitted inhibition curve with a large enough effect in the signal ratio in the repeat runs, not every such curve was filed as active; the % refers to the signal ratio;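 further: cells stimulated with agonist L165041 at 300 nM final during compound exposure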). Particulars: HEK293H PPARd-UAS-bla, beta-lactamase FRET ratio, antagonist, 17 h; series mostly up to 62 µM; ratio activity, negative = inhibition: at the top concentration. The essentials: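 PPARd-bla HEK293H cells (UAS-bla reporter) preincubated 5 h, then given compound plus 300 nM final L165041 agonist for 17 h at 37 C. Beta-lactamase activity read by LiveBLAzer B/G FRET substrate fluorescence after 2 h at room temperature.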
As to `CN1CCN(c2c(F)cc3c(=O)c(C(=O)O)cn4c3c2OCN4C)CC1`, the “ratio activity, negative = inhibition” value is -1.46% [at 28.9 µM] (inactive).
Same read-out and setting: as for `O=C1NCCN1`, the figure is 2.61% (inactive); as for `C=CC(C)(O)CCCC(C)CCCC(C)CCCC(C)C` (stereo not given), -10% (inactive); as for `OC(CCCN1CCCCC1)(c1ccccc1)c1ccccc1`, -2.7% (inactive).
On the same count and under the same terms, as for `Nc1c(I)cc(I)c(C(=O)N(CCC(=O)O)c2ccccc2)c1I`, the figure is -9.43% (inactive); as for `Nc1nccs1`, -0.191% (inactive); as for `O=C(O)c1snc(Cl)c1Cl`, -2.22% (inactive).
Still for that read-out and setting: then `CCC1(C)CC(=O)NC1=O` (stereo not given), with 2.3% (inactive).
`C/C(=N/NC(=O)c1ccncc1)C(=O)O`: the “ratio activity, negative = inhibition” value was 1.02% (inactive).
Same read-out and setting: as for `Cc1ccccc1N1C(=O)c2cc(S(N)(=O)=O)c(Cl)cc2NC1C` (stereo not given), the figure is 2.99% (inactive).
On to `O=S(=O)(c1ccccc1)c1ccc(Cl)cc1`, for which the “ratio activity, negative = inhibition” value was -1.99% (inactive).
With `CC(C)C(=O)O`, the “ratio activity, negative = inhibition” value is 0.924% (inactive).
In the case of `CCOC(=O)C(C)Oc1ccc(Oc2nc3ccc(Cl)cc3o2)cc1` (stereo not given), the “ratio activity, negative = inhibition” value was 2.75% (inactive).
On the same count and under the same terms, then `Oc1cc(O)c(Cl)cc1Cl`, with -6.46% [at 80.4 µM] (inactive); and `C[C@@H]1C[C@H]2[C@@H]3CCC4=CC(=O)C=C[C@]4(C)[C@@]3(F)[C@@H](O)C[C@]2(C)[C@H]1C(=O)CO`, with 13.8% (inactive).
As for `CC(=O)Nc1ccccc1C`, the “ratio activity, negative = inhibition” value was 11.6% [at 80.4 µM] (inactive).
As for `Nc1ccc(S(=O)(=O)O)c(N)c1`, the “ratio activity, negative = inhibition” value was 1.95% (inactive).
On to `CCC(C)=O`, for which the “ratio activity, negative = inhibition” value was 1.91% (inactive).
Same read-out and setting: then `COC(=O)[C@@H]1CC2=CC(=O)CC[C@]2(C)[C@@]23O[C@@H]2C[C@@]2(C)[C@@H](CC[C@@]24CCC(=O)O4)[C@H]13`, with -0.225% (inactive); and `Cc1ccc(S(=O)(=O)NC2CCCCC2)cc1`, with 5% (inactive).
On the same count and under the same terms, then `CCCCOC(=O)CCS`, with 5.2% (inactive); and `CCOc1cc(N)c(Cl)cc1C(=O)NCC1CN(Cc2ccc(F)cc2)CCO1` (stereo not given), with 5.5% (inactive).
Still for that read-out and setting: as for `CCCCCCCCCOC(C)=O`, the figure is 11.9% (inactive).
With `O=C(O)c1ccc(CO)o1`, the “ratio activity, negative = inhibition” value was 5.96% [at 80.4 µM] (inactive).
Same read-out and setting: then `CN1Cc2cc(C(=O)N3CCC(C4CCNCC4)CC3)ccc2N[C@@H](CC(=O)O)C1=O`, with 2.42% (inactive).
For `CC1(C)C2=CCCC(C)(C)[C@]23CC[C@H]1C3`, the “ratio activity, negative = inhibition” value was -9.62% (inactive).
